Test systems include EKVX NSCLC; SN12C renal; UO-31 renal; ACHN renal; CAKI-1 renal; A498 renal; CCRF-CEM leukemia; MOLT-4 leukemia; SR leukemia; RPMI-8226 leukemia; OVCAR-8 ovarian; OVCAR-5 ovarian; OVCAR-4 ovarian; SK-OV-3 ovarian; IGROV1 ovarian; OVCAR-3 ovarian; HS 578T breast; NCI/ADR-RES ovarian; T-47D breast.
Common to all, as to test: NCI-60 one-dose screen, 48 h (100 = growth as untreated, 0 = no growth, -100 = all killed)
Holding throughout (conditions): 10 µM unless noted

About 83,000 compounds went through this panel and 20% of them were active in at least one assay; those are over-represented in the sample as a whole.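 Treatment: one concentration, 48 hours, 96-well format. Scoring: percent growth, with anything below 10 considered active.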 Unmarked numbers belong to inactive results. Calls of active or inactive are those of the source.

On to `Clc1ccc2oc3c(OCCCn4ccnc4)c4ccccc4nc3c2c1`, for which the growth was 71.9% in the test with EKVX NSCLC; 56.3% in the test on SN12C renal; 43.9% in the test on UO-31 renal; 34.8% in the test with ACHN renal; 38.5% in the test with CAKI-1 renal; 8.47% (active) in the test with A498 renal. Moreover, the growth in the test on CCRF-CEM leukemia is 59.6%; in the test on MOLT-4 leukemia, 24.7%; in the test on SR leukemia it was 32.5%; in the test with RPMI-8226 leukemia, 67%; in the test on OVCAR-8 ovarian it was 44.3%; in the test on OVCAR-5 ovarian, 73.5%. The growth with OVCAR-4 ovarian was 74.5%; in the test on SK-OV-3 ovarian, 112%; in the test with IGROV1 ovarian, 55%; in the test on OVCAR-3 ovarian it was 101%; in the test with HS 578T breast, 87.8%; with NCI/ADR-RES ovarian, 56.4%. In addition, in the test on T-47D breast, the growth is 74.6%.

Consider `c1ccc(CNc2ncnc3ccc(-c4cnc5[nH]ncc5c4)cc23)cc1`, for which the growth was 46.6% in the test with EKVX NSCLC; 56.6% in the test on SN12C renal; 35% in the test on UO-31 renal; 34.5% with ACHN renal; 36.3% with CAKI-1 renal; -8.94% (active) in the test on A498 renal. Also, the growth was 73.1% in the test on CCRF-CEM leukemia; 34.6% in the test with MOLT-4 leukemia; 60.8% in the test with RPMI-8226 leukemia; 71.2% in the test with OVCAR-8 ovarian; 61.8% with OVCAR-5 ovarian; 72.1% in the test with SK-OV-3 ovarian. The growth with IGROV1 ovarian is 9.48% (active); in the test with OVCAR-3 ovarian it was 67.1%; with HS 578T breast, 45%; with NCI/ADR-RES ovarian, 81.9%; in the test with T-47D breast, 18.5%.

Take `CN(C)CCCNc1c2ccc(Cl)cc2nc2c1oc1ccccc12`: the growth was -26.7% (active) with EKVX NSCLC; 6.3% (active) in the test with SN12C renal; 12.3% with UO-31 renal; -36.5% (active) with ACHN renal; 6.06% (active) in the test on CAKI-1 renal; 8.64% (active) in the test with A498 renal. Besides, the growth was -18.8% (active) with SR leukemia; -21.1% (active) in the test on RPMI-8226 leukemia; -17.9% (active) in the test on OVCAR-8 ovarian; 1.91% (active) with OVCAR-5 ovarian; 8.04% (active) with OVCAR-4 ovarian; 42% in the test with SK-OV-3 ovarian. Further, the growth in the test with IGROV1 ovarian is -13% (active); with OVCAR-3 ovarian it was 31%; in the test with HS 578T breast, 37%; with NCI/ADR-RES ovarian, 2.84% (active); in the test on T-47D breast, 46.3%.

Regarding `CSCCC(C(=O)O)N1C(=O)/C(=C/c2ccc(O)c(O)c2)SC1=S` (configuration not stated), the growth in the test with EKVX NSCLC was 96.2%; in the test with SN12C renal it was 99.2%; with UO-31 renal it was 89.3%; in the test on ACHN renal, 99.9%; with CAKI-1 renal, 95.6%; in the test on A498 renal it was 85.3%. Further, the growth with CCRF-CEM leukemia was 105%; in the test on MOLT-4 leukemia it was 108%; in the test on SR leukemia, 103%; in the test with RPMI-8226 leukemia it was 110%; in the test on OVCAR-8 ovarian it was 108%; in the test with OVCAR-5 ovarian, 94.6%. Further, the growth was 110% in the test with SK-OV-3 ovarian; 98.9% with IGROV1 ovarian; 111% in the test with OVCAR-3 ovarian; 104% in the test with HS 578T breast; 108% in the test on NCI/ADR-RES ovarian; 95.1% in the test on T-47D breast.

Take `COc1cccc(COc2ccc(/C=C3/C(=O)Nc4cc(Cl)ccc43)cc2)c1`: the growth in the test on EKVX NSCLC is 87.6%; with SN12C renal it was 91.1%; with UO-31 renal, 75.4%; in the test on ACHN renal, 96.9%; with CAKI-1 renal, 90.6%; in the test with A498 renal it was 93%. In addition, the growth is 82.6% in the test on CCRF-CEM leukemia; -25.9% (active) with MOLT-4 leukemia; 78% in the test with RPMI-8226 leukemia; 90.8% with OVCAR-8 ovarian; 96.1% in the test on OVCAR-5 ovarian; 96.6% in the test on OVCAR-4 ovarian. Further, the growth in the test on SK-OV-3 ovarian is 100%; with IGROV1 ovarian, 87.6%; with OVCAR-3 ovarian, 105%; with NCI/ADR-RES ovarian it was 90.3%; in the test with T-47D breast, 80.6%.

`COc1cc2nc(-c3ccc(Cl)cc3)cc(OCCCNCC3CCCO3)c2cc1OC` (configuration not stated): the growth with EKVX NSCLC was 67.1%; in the test with SN12C renal it was 47.3%; in the test on UO-31 renal it was 57.3%; with ACHN renal, 46.6%; with CAKI-1 renal, 17.3%; in the test on A498 renal it was 47.9%. Moreover, the growth was 49.1% in the test with CCRF-CEM leukemia; 40.6% in the test with MOLT-4 leukemia; 19.5% in the test on SR leukemia; 8.63% (active) in the test on RPMI-8226 leukemia; 42.2% in the test on OVCAR-8 ovarian; 50.1% with OVCAR-5 ovarian. Moreover, the growth with OVCAR-4 ovarian was 79.4%; in the test with SK-OV-3 ovarian it was 88.4%; in the test with IGROV1 ovarian, 33.7%; in the test with OVCAR-3 ovarian, 87.7%; in the test with NCI/ADR-RES ovarian, 46.8%; with T-47D breast, 77.1%.

Regarding `COc1ccc(-c2nn3c(-c4ccccc4F)nnc3s2)cc1`, the growth in the test on EKVX NSCLC is 70%; in the test on SN12C renal, 58.2%; in the test on UO-31 renal it was 65%; with ACHN renal, 78.1%; in the test with CAKI-1 renal, 50.7%; in the test on A498 renal, 16.4%. Besides, the growth with CCRF-CEM leukemia was 58.5%; in the test on MOLT-4 leukemia, 35.1%; with SR leukemia, 15.4%; with RPMI-8226 leukemia it was 58%; with OVCAR-8 ovarian, 68.3%; with OVCAR-5 ovarian, 81.2%. Besides, the growth in the test on SK-OV-3 ovarian was 84%; in the test with IGROV1 ovarian, 57.3%; in the test on OVCAR-3 ovarian, 49.6%; with HS 578T breast, 74.2%; with NCI/ADR-RES ovarian, 21.3%; with T-47D breast it was 46%.

As to `CS(=O)(=O)c1ccc(-c2nc3ccccn3c2/C=N/Nc2nc(-c3ccc(Cl)cc3)cs2)cc1`, the growth is 96.8% in the test on EKVX NSCLC; 102% in the test on SN12C renal; 76.2% in the test on UO-31 renal; 101% in the test with ACHN renal; 91.8% in the test with CAKI-1 renal; 79.9% in the test on A498 renal. Also, the growth in the test with CCRF-CEM leukemia is 85.6%; in the test on MOLT-4 leukemia it was 82%; in the test with SR leukemia, 95.1%; with RPMI-8226 leukemia, 82.2%; in the test with OVCAR-8 ovarian, 98%; in the test on OVCAR-5 ovarian, 104%. Further, the growth in the test with OVCAR-4 ovarian is 105%; with SK-OV-3 ovarian, 140%; in the test on IGROV1 ovarian, 115%; in the test on OVCAR-3 ovarian, 124%; in the test with NCI/ADR-RES ovarian, 104%; in the test on T-47D breast, 78%.
